# From the supplement of paper PMC10849652
# Of roughly 7,900 targets only a part is listed; those with a hit were picked by preference. About 0.6% of all pairs of compound and target were hits. A number with no mark means an inactive call.
# Experiments:
# Experiment in all cases: log2 fold change, soluble protein after heating vs DMSO (PISA); higher = thermal stabilisation; K562 cells, 10 uM, 30 min; active = over 0.2 and 3.5 SD of the protein, either way, in both replicates (recomputed)
# [1] = compound: CC[C@@H]1C(=O)N(C)c2cnc(Nc3ccc(C(=O)NC4CCN(C)CC4)cc3OC)nc2N1C1CCCC1
# In short: (§1)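 K562 cells at 2×10^6 cells/mL were given 10 μM compound for 30 min. Aliquots then went through 3 min of heating across 48°C-58°C, were pooled, and were extracted in PBS with 0.5% NP-40 at 4°C, and the supernatant after 21,000xg for 90 min was quantified by TMTpro 16plex LC-MS/MS with channel sums equalised. Thermal stability relative to control samples, from duplicates, is given as log2 fold change.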
# [2] = compound: CC[C@@H]1C(=O)N(C)c2cnc(Nc3ccc(C(=O)N[C@H]4CC[C@H](N5CCN(CC6CC6)CC5)CC4)cc3OC)nc2N1C(C)C [volasertib]
# In short: as §1
# [3] = compound: CC[C@H](C)N1C=C(C2=C(C=C(C=C21)C3=CN=C(C=C3)N4CCNCC4)C(=O)NCC5=C(C=C(NC5=O)C)C)C
# In short: as §1
# [4] = compound: CC[C@H](C)[C@@H](C(=O)N[C@@H]([C@@H](C)O)C(=O)N[C@@H](CC(C)C)C(=O)[C@]1(CO1)C)NC(=O)[C@H]([C@@H](C)CC)N(C)C(=O)C [epoxomicin]
# In short: as §1
# [5] = compound: CCn1c(C(=O)N(C2CC2)C2CC2)cc2c3c(ncn3C)c(Nc3cc(C)n(C)n3)nc21
# In short: as §1
# [6] = compound: CCn1cc(-c2ccnc3[nH]c(-c4cccc(CN(C)C)c4)cc23)c(-c2ccc(NC(=O)N(C)C)cc2)n1
# In short: as §1
# [7] = compound: CN(C)CC(=O)Nc1ccc2[nH]c(=O)c3ccccc3c2c1
# In short: as §1
# [8] = compound: CN(CCOC1=CC=C(C=C1)C[C@H]2C(=O)NC(=O)S2)C3=CC=CC=N3 (racemic) [rosiglitazone]
# In short: as §1
# [9] = compound: CN1C2=C(C3=C1C(=O)N(N=C3)CC4=CC(=CC=C4)N)SC(=C2)S(=O)C
# In short: as §1
# [10] = compound: CN1CCC(CNc2ccc3ncc(-c4cccc(OC(F)(F)F)c4)n3n2)CC1
# In short: as §1
# [11] = compound: CN1CCN(CCOc2cc(OC3CCOCC3)c3c(Nc4c(Cl)ccc5c4OCO5)ncnc3c2)CC1 [saracatinib]
# In short: as §1
# [12] = compound: CN1CCN(c2nc(C3=C(c4c[nH]c5ccccc45)C(=O)NC3=O)c3ccccc3n2)CC1 [sotrastaurin]
# In short: as §1
# [13] = compound: CN1CC[C@H](c2c(O)cc(O)c3c(=O)cc(-c4ccccc4Cl)oc23)[C@H](O)C1 [alvocidib]
# In short: as §1
# [14] = compound: CN1CCc2c(c3ccccc3n2Cc2ccc(C(=O)NO)cc2)C1 [Tubastatin A]
# In short: as §1
# [15] = compound: CNC(=O)C1=CC=CC=C1NC2=NC(=NC=C2Cl)NC3=C(C=C(C=C3)N4CCOCC4)OC
# In short: as §1
# [16] = compound: CNC(=O)c1ccc(Nc2ncc(C(F)(F)F)c(NCc3nccnc3N(C)S(C)(=O)=O)n2)cc1 [defactinib]
# In short: as §1
# [17] = compound: CNCc1ccc(-c2[nH]c3cc(F)cc4c3c2CCNC4=O)cc1 [rucaparib]
# In short: as §1
# [18] = compound: CNc1nc(-c2ccc3c(N)n[nH]c3c2)cc(N2C[C@@H](C(=O)NC3CCCCC3)CC[C@H]2C)n1
# In short: as §1
# [19] = compound: COC(=O)N[C@@H](C)CNc1nccc(-c2cn(C(C)C)nc2-c2cc(Cl)cc(NS(C)(=O)=O)c2F)n1 [encorafenib]
# In short: as §1
# [20] = compound: COC(=O)[C@H](CCSC)NC(=O)C1=C(C=C(C=C1)NC[C@H](CS)N)C2=CC=CC=C2
# In short: as §1
# Sequence of UniProt Q03014 (Q03014 whole entry, looked up): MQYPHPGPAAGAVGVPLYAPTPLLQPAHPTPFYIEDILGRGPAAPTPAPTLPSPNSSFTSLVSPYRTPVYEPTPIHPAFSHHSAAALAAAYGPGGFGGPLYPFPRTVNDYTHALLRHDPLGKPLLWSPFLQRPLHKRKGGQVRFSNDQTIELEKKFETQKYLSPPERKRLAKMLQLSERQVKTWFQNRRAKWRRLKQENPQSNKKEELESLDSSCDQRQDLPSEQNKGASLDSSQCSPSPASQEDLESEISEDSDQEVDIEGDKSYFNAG
# Sequence of UniProt P85037 (P85037 whole entry, looked up): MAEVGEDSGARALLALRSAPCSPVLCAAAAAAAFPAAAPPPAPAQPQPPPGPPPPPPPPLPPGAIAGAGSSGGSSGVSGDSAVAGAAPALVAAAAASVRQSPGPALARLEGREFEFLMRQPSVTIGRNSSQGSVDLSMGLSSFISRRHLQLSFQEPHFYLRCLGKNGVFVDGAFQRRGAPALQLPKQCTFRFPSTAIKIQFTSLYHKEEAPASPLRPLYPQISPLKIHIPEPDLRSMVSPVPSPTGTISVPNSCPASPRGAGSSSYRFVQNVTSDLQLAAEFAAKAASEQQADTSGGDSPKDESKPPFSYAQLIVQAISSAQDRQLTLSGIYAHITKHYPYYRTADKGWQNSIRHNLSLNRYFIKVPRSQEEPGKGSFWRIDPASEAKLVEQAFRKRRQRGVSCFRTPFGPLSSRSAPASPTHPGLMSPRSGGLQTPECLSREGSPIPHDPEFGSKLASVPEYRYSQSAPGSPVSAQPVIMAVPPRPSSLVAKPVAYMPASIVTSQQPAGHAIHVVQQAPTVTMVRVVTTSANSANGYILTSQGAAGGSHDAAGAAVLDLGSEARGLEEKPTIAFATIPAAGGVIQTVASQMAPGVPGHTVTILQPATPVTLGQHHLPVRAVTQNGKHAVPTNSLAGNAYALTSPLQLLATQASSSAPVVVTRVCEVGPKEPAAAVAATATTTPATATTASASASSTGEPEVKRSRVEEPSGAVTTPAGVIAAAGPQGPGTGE
# Sequence of UniProt P00390 (P00390 whole entry, looked up): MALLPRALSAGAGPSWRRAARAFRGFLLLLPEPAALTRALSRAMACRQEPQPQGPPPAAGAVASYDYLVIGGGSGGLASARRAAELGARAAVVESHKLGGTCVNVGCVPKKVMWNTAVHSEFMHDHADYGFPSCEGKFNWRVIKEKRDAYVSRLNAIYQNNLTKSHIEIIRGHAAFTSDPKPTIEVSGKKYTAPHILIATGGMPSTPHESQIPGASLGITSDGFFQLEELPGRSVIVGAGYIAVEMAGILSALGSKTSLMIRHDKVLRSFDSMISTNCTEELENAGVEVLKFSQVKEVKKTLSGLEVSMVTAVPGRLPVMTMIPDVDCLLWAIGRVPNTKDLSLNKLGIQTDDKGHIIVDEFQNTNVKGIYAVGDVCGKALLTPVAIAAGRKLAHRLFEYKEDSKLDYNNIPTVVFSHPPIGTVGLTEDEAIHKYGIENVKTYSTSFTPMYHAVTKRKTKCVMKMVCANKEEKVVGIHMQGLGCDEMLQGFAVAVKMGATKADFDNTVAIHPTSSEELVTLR
# Sequence of UniProt Q14C86 (Q14C86 whole entry, looked up): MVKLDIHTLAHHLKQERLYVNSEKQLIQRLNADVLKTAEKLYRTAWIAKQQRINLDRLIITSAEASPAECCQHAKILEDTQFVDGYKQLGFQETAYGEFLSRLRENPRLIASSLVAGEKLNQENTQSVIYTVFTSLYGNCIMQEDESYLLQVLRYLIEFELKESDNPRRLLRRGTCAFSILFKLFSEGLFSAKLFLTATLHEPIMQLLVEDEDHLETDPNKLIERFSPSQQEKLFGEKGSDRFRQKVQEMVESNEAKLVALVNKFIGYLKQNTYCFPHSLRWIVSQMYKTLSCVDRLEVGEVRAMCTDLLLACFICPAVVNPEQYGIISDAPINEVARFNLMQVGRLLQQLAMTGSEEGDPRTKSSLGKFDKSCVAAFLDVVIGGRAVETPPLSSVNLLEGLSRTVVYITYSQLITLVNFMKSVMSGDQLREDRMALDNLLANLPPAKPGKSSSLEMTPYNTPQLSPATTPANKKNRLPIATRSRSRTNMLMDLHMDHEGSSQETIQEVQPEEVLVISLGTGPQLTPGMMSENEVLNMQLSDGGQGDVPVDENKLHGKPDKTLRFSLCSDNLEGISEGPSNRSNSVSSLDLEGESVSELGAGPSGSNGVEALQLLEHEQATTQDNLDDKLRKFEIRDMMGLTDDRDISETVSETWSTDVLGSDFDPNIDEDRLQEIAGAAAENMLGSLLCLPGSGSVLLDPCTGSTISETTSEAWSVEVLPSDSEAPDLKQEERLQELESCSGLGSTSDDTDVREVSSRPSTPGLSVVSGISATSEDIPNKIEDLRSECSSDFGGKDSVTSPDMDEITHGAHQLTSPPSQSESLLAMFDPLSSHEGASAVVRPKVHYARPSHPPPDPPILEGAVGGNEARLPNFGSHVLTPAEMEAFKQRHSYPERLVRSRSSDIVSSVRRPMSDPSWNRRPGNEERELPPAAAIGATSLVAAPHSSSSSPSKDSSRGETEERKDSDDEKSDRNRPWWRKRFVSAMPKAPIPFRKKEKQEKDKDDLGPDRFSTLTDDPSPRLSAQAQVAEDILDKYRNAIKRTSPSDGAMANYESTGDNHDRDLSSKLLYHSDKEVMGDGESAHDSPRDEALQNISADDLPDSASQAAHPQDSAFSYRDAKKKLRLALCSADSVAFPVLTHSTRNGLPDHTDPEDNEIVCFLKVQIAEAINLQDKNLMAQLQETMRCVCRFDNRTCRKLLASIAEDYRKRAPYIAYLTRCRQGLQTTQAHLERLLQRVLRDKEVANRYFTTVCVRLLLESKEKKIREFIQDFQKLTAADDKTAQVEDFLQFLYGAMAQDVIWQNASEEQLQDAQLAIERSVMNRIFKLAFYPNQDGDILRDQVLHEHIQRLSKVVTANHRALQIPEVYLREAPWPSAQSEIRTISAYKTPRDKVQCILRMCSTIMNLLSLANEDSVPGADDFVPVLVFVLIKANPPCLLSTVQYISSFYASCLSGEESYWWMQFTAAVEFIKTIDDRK
# Sequence of UniProt P52655 (P52655 whole entry, looked up): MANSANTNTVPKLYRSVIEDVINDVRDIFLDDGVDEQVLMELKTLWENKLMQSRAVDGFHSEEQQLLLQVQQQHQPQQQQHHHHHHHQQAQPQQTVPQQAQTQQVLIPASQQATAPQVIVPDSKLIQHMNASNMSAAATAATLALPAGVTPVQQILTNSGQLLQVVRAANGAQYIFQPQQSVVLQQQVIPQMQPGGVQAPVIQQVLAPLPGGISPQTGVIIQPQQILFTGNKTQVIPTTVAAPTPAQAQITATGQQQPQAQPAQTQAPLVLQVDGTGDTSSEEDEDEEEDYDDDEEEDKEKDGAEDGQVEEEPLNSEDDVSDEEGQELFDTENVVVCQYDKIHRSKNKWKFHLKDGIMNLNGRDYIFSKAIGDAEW
# Sequence of UniProt P60520 (P60520 whole entry, looked up): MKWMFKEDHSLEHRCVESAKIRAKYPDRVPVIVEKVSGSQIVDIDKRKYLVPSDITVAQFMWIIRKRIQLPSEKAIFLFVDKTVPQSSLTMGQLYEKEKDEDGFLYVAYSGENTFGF
# Sequence of UniProt Q03013 (Q03013 whole entry, looked up): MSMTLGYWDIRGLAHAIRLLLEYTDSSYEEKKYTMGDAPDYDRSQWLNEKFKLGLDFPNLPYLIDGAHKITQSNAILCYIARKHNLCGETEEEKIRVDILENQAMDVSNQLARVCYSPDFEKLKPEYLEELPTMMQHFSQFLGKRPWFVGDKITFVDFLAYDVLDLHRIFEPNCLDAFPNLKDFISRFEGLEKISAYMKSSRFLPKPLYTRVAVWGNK
# Sequence of UniProt P48507 (P48507 whole entry, looked up): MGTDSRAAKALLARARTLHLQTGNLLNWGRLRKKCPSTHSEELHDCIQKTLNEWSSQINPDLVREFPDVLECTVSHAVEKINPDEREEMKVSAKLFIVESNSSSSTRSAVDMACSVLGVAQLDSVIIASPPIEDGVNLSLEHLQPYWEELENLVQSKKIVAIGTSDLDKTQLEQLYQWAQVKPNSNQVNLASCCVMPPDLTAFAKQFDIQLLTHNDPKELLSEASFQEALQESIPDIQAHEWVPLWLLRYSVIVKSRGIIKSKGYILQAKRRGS
# Sequence of UniProt Q8IVV7 (Q8IVV7 whole entry, looked up): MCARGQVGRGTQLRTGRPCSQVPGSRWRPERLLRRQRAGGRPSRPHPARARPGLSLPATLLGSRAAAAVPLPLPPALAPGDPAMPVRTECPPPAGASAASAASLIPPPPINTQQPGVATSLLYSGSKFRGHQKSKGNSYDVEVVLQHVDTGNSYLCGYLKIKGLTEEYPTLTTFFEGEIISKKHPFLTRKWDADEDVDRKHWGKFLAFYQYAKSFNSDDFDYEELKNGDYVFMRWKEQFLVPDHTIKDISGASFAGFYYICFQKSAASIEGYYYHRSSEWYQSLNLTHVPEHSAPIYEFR
# Sequence of UniProt P09105 (P09105 whole entry, looked up): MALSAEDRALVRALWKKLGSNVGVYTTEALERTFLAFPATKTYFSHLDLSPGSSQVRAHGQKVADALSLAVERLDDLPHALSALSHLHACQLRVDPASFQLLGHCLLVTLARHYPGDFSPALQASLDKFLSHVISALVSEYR
# Sequence of UniProt P07910 (P07910 whole entry, looked up): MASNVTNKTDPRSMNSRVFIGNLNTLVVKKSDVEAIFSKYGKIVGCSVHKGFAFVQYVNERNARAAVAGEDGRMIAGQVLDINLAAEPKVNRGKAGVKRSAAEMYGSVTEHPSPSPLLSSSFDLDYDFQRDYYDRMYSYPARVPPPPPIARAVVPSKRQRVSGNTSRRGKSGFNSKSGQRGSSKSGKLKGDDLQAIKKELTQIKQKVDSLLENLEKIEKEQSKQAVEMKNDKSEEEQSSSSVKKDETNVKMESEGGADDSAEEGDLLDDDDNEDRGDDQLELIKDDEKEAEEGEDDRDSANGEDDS
Target,log2 fold change [1],log2 fold change [2],log2 fold change [3],log2 fold change [4],log2 fold change [5],log2 fold change [6],log2 fold change [7],log2 fold change [8],log2 fold change [9],log2 fold change [10],log2 fold change [11],log2 fold change [12],log2 fold change [13],log2 fold change [14],log2 fold change [15],log2 fold change [16],log2 fold change [17],log2 fold change [18],log2 fold change [19],log2 fold change [20]
HBQ1 (UniProt P09105),0.01,-0.014,-0.005,0.375 (active),0.069,-0.064,0.047,0.021,-0.145,0.063,-0.029,0.007,-0.034,-0.011,-0.013,-0.009,-0.027,0.008,-0.007,0.028
GAPVD1 isoform 6 (UniProt Q14C86),-0.12,-0.585 (active),0.034,-0.015,-0.061,-0.016,0.038,0.034,0.083,-0.197,-0.04,-0.158,-0.063,-0.009,-0.007,-0.07,0.103,0.032,0.125,-0.043
GSTM4 (UniProt Q03013),0.202,0.095,0.039,-0.009,0.036,-0.063,0.025,-0.24,-0.054,-0.182,-0.106,-0.066,-0.065,-0.044,0.003,-0.086,-0.385 (active),0.06,-0.238,0.093
GID4 (UniProt Q8IVV7),0.082,0.037,0.044,-0.019,0.08,0.116,-0.21,0.003,-0.093,-0.006,0.04,-0.091,-0.006,0.015,-0.038,0.032,0.032,-0.079,-0.072,0.139
GSR (UniProt P00390),0.04,0.034,-0.038,0.001,-0.023,-0.008,-0.018,0.024,-0.071,-0.02,-0.021,0.048,0,0.008,-0.006,-0.016,-0.025,-0.021,-0.02,0.002
GABARAPL2 (UniProt P60520),-0.29 (active),-0.182,0.041,0.027,0.007,-0.049,-0.017,0.099,-0.07,-0.099,0.021,0.047,-0.008,0.045,0.011,-0.019,-0.111,-0.013,-0.02,-0.009
GSTO1 (UniProt P78417),0.005,0.08,0.009,0.013,0.036,-0.052,-0.007,0.018,-0.082,0.084,0.027,0.094,-0.016,-0.021,-0.034,0.001,-0.09,-0.004,0.001,0
GCLM (UniProt P48507),-0.183,-0.41 (active),0.058,0.03,-0.049,-0.046,0.042,0.082,0.03,-0.112,0.012,-0.055,-0.126,0.061,0.155,-0.151,0.033,-0.045,0.048,-0.042
GIGYF2 (UniProt Q6Y7W6),-0.093,-0.52 (active),0.02,0,-0.046,-0.039,0.032,0.069,0.021,-0.221 (active),-0.097,-0.111,-0.118,0.023,0.005,-0.04,0.065,0.016,-0.018,-0.022
HMG20A (UniProt Q9NP66),0.083,-0.155,0.029,-0.107,-0.031,0,0.053,0.017,0.143,-0.003,0.038,-0.106,-0.075,0.018,0.005,0.029,-0.323,-0.015,-0.109,-0.009
GLS (UniProt O94925),-0.271,-0.366 (active),0.142,0.151,-0.026,-0.051,0.103,0.085,-0.085,-0.241,0.039,-0.023,-0.147,0.021,-0.031,-0.167,0.002,-0.092,0.017,-0.093
FEN1 (UniProt P39748),-0.073,-0.037,0.086,0.109,-0.13,-0.174,0.155,0.17,-0.057,-0.283,-0.087,-0.028,-0.099,0.116,-0.092,-0.139,-0.128,0.183,0.054,-0.087
HHEX (UniProt Q03014),0.027,0.07,0.053,0.164,0.019,0.05,0.234,-0.029,0.117,-0.023,0.095,-0.068,-0.146,0.126,0.035,-0.173,0.04,-0.011,-0.061,0.651
FOXK1 (UniProt P85037),0.429,-0.017,0.035,0.027,-0.094,0.041,-0.001,-0.077,-0.289,0.456,0.214,-1.37 (active),-1.01 (active),-0.112,0.2,-0.941,-0.759,0.615,0.054,-0.111
HNRNPC isoform 2 (UniProt P07910),0.238,0.276,0.017,-0.423,-0.19,0.147,-0.151,-0.129,0.467,-0.067,-0.067,-0.035,0.04,0.219,0.033,0.054,0.392,0.115,0.148,0.071
GTF2A1 (UniProt P52655),-0.012,0.061,-0.051,0.201,0.019,0.035,-0.006,-0.029,-0.018,-0.051,0.048,0.087,-0.039,0.003,-0.007,-0.038,-0.021,-0.003,-0.056,0.032
